Screening data deposited in PubChem BioAssay by several laboratories.
Only some compounds are listed: those with a hit (about 0.82% of all), similar ones and a draw of the others.
C-LANA FP: inhibitors of KSHV LANA C-terminal domain DNA binding; MBP-C-LANA/FAM-LBS DNA binding, fluorescence polarization; inhibition, % at 9 µM; actives 0.078% (n = 340,000); AID 504423;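 active means highest replicate inhibition at or above 60% at 9 µM, even if other replicates fall short; inactive means all replicates below 60% inhibition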;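 further: 0% = neutral control wells and 100% = 4 µM acridine orange control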
Keap1 Nrf2 FP: disrupts human Keap1 binding to Nrf2 peptide; Q14145; actives 0.15% (n = 340,000); inhibition, % at 9.4 µM; Keap1 Kelch-Nrf2 peptide fluorescence polarization, 1536-well; in the data active means inhibition above about 12%;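 further: human Keap1 Kelch domain with fluorescein labeled Nrf2 9mer peptide probe; 0% = neutral control wells and 100% = peptide positive control; higher means more block of Keap1 binding to Nrf2 peptide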
cardiac RTF act: increases calcium sensitivity of human cardiac regulated thin filaments; activation, % at 7.2 µM; P19429+P45379; actives 0.24% (n = 340,000); IANBD-labeled TnC RTF fluorescence at EC20 calcium; 0% EC20 calcium, 100% full calcium; AID 493008;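 active means activation above the mean over all tested compounds plus 3 SD, cut at about 30% in these data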;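 further: rise in fluorescence read as greater calcium sensitivity of cardiac thin filaments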
E coli Lon inh: inhibitors of E. coli Lon protease | purified E. coli Lon protease, fluorescence polarization | P0A9M0 | inhibition, % at 7.94 µM | actives 0.42% (n = 360,000); in the data active means inhibition above about 13%, passing the limit was not always enough;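 further: 0% = enzyme with probe and DMSO and 100% = no enzyme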
Target sequence (P0A9M0 whole entry, looked up): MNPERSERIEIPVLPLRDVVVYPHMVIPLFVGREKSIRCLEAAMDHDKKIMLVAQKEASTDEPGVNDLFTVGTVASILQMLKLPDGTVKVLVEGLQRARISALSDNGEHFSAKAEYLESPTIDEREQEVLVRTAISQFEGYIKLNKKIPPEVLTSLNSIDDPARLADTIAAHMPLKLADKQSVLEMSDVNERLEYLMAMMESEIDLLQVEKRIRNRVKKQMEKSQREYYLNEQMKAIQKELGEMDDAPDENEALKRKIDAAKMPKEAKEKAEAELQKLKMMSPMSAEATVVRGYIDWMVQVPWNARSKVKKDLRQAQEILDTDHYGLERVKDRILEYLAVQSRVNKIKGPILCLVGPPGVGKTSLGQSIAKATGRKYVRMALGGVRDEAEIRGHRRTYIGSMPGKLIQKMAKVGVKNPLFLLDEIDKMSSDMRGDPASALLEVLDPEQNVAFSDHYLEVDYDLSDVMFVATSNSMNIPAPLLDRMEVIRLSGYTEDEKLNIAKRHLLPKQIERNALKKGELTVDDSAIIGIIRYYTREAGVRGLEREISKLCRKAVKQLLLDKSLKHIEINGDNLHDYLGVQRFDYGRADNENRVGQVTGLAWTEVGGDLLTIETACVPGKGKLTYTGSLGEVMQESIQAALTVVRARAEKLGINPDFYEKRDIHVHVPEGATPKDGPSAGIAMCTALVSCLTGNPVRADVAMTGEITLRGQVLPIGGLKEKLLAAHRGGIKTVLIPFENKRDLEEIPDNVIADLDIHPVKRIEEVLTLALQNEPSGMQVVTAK
Cardiac RTF inh: cardiac RTF calcium desensitization. P19429+P45379. IANBD-labeled cardiac RTF, Ca2+ fluorescence. inhibition, % at 7.15 µM. actives 0.12% (n = 340,000). AID 493244;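 active means inhibition above the mean inhibition of all tested compounds plus 3 SD, cut at about 17% in these data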;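 further: assay run at fixed EC70 calcium of 1.6 mM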
Keap1 TSA: Keap1 (human) Kelch domain binding. shares compounds with Keap1 Nrf2 FP. Keap1 Kelch thermal shift, delta Tm; stronger effect = higher value. max delta Tm, degrees C. actives 8% (n = 400); in the data active means max delta Tm above about 0.48 degrees C
Sypro dye melt: shifts Sypro Orange melt without protein, a false positive. shares compounds with Keap1 Nrf2 FP. Sypro Orange dye-only thermal melt, no protein, delta Tm; top dose 26 µM. delta Tm, degrees C (concentration not given with the values). 140 tested, under 10 active. AID 651858;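 active means at highest dose tested, delta Tm positive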
The depositor's hits bear a star; / = not tested or not shown.

SMILES	C-LANA FP	Keap1 Nrf2 FP	cardiac RTF act	E coli Lon inh	Cardiac RTF inh	Keap1 TSA	others
CN(C)c1ccc(NC(=O)CSc2nnc(-c3ccco3)c(-c3ccco3)n2)cc1	0.6	-1.4	-1.0	9.3	-0.5	/
O=C1CCCc2oc3c(cc(NS(=O)(=O)c4ccc5c6c(cccc46)C(=O)N5)c4ccccc43)c21	0.1	23.9*	1.8	10.8	-1.8	1.59*
O=C(c1ccc(N2CCCC2)c([N+](=O)[O-])c1)N1CCc2ccccc2C1	0.5	-0.7	-17.4	-11.5	-12.4	/
Cc1cc(C)cc(NC(=O)CSc2nc3nc(C)cc(C)n3n2)c1	6.8	4.2	0.5	-3.6	-10.4	/
CCCCN(C(=O)c1nn(C)c(=O)c2ccccc12)c1c(N)n(CC(C)C)c(=O)[nH]c1=O	1.4	-2.8	-1.4	8.6	-4.3	/
O=C(CCCN1C(=O)/C(=C\c2ccco2)SC1=S)Nc1ccc(O)cc1C(=O)O	109.0*	28.1*	-14.8	-3.8	9.8	0.33	Sypro dye melt=-27.7
CCOC(=O)C1=C(C)NC(C)=C(C(=O)OCC)C1c1ccc([N+](=O)[O-])s1	19.7	38.6*	/	7.9	/	-0.11
CCN1C(=O)c2ccccc2S(=O)c2ccc(C(=O)N3CCN(C(=O)c4ccco4)CC3)cc21 (stereo not given)	0.4	-0.3	0.0	-12.8	-4.1	/
Cc1ccc(S(=O)(=O)Nc2cccc(S(=O)(=O)Nc3ccccc3C(=O)O)c2)c(C)c1	0.0	15.6*	4.3	4.7	0.2	1.13*
COCCCN1C(=O)c2ccc(C(=O)Nc3ccc(C)cc3C)cc2C1=O	1.8	39.1*	-5.5	6.3	-7.8	-0.14
C[C@H]1COc2cccc(N3CCSCC3)c2S(=O)(=O)N1	/	/	/	-1.1	/	/
CC1(C)CC(=O)C2=C(C1)OC1=C(C2)C(=O)CC(C)(C)C1	2.2	20.6*	-4.0	2.1	-4.2	-0.1
CCN(CC)c1ccc(C(=O)n2cnc3ccccc32)cc1	0.3	-2.1	0.5	-7.4	-5.9	/
CC(C(=O)Nc1ccccc1C#N)N1C(=O)NC2(CCCCCC2)C1=O (stereo not given)	-1.2	4.1	-3.0	-2.3	5.8	/
CC1(C(=O)Nc2cccnc2)Cc2c(-c3ccc4c(c3)OCO4)ccnc2O1 (stereo not given)	/	/	/	4.6	/	/
c1ccc(-c2cn3nc4c(nc3n2)CCCC4)cc1	41.5	21.5*	31.4*	6.9	-26.7	-0.13	Sypro dye melt=-30.5
COc1ccc(C(=O)N2CCCC(C)(C(=O)NS(=O)(=O)C3CC3)C2)c(OC)c1 (stereo not given)	/	/	/	-3.3	/	/
CC(=O)C1C(c2ccc(F)cc2)c2c(noc2C)CC1(C)O (stereo not given)	26.4	50.4*	/	-4.9	/	-0.15
CCCCCn1c(=O)[nH]c2cc(C(=O)NCCCN(CC)CC)ccc2c1=O	0.4	-3.5	-1.0	-9.4	8.5	/
CC(O)c1nc2ccccc2n1CCOc1ccccc1 (stereo not given)	0.6	1.9	-2.4	-4.9	-6.5	/
S=C1SCN(CC2CC2)CN1CC1CC1	33.4	33.1*	3.7	3.4	4.2	-0.15
O=C(NNS(=O)(=O)c1ccc(F)cc1)c1ccc(O)cc1	23.1	43.5*	1.4	-11.8	-5.8	-0.17
CC(C)N(C(=O)c1ccc(Cc2cn(C)c3ccccc23)nc1)C(C)C	/	/	/	-8.4	/	/
Cc1ccc(-n2nnnc2SCC(=O)c2c(N)n(C3CC3)c(=O)[nH]c2=O)cc1	22.0	42.1*	8.8	-0.6	-9.3	-0.08
CCCCOc1ccc(C2OC34CCCCC3C(C#N)(C#N)C2(C#N)C(=N)O4)cc1 (stereo not given)	60.3*	27.2*	23.2	27.4	-31.7	0.03	Sypro dye melt=-27.3
SMILES	C-LANA FP	Keap1 Nrf2 FP	cardiac RTF act	E coli Lon inh	Cardiac RTF inh	Keap1 TSA	others
CCCOc1ccc(C(=O)Nc2ccc(N3CCOCC3)cc2N2CCOCC2)cc1OCC	/	/	/	14.3	/	/
CCCS(=O)(=O)NC(=O)C1(C)CCN(C(=O)C2(c3ccc(Cl)cc3)CCCC2)C1 (stereo not given)	/	/	/	12.3	/	/
COc1cccc(CN(C)C(=O)c2ccccc2Sc2ccccc2C#N)c1OC	1.5	-5.1	4.9	3.5	-5.2	/
Cc1ccc(S(=O)(=O)Nc2cc(C(C(=O)OC(C)C)C(=O)C(F)(F)F)c(O)c3ccccc23)c(C)c1 (stereo not given)	-1.6	50.9*	-9.4	8.5	2.1	10.3*
COc1ccc(NC(=O)Cc2ccsc2)cc1S(=O)(=O)N1CCOCC1	26.8	46.0*	8.6	0.6	-13.2	-0.13
Cc1ccc(/C=N/N=C/c2ccc(C)cc2)cc1	1.6	-1.3	3.0	-10.7	-12.6	/
C/C(=N\NC(=O)Cn1ccc(C(F)(F)F)n1)c1ccco1	1.2	-2.3	0.6	0.1	12.4	/
CCOC(=O)N1CCC(NC(=O)CCN2C(=O)C3C4C=CC(C4)C3C2=O)CC1 (stereo not given)	-0.8	-8.4	-0.5	3.8	-1.9	/
O=C(COC(=O)c1ccc([N+](=O)[O-])s1)Nc1cccc(S(=O)(=O)NC2=NCCCCC2)c1	5.5	52.8*	-0.8	-5.8	2.1	-0.13
O=C1N=c2ccc(Br)cc2=C1c1sc(=S)n(NS(=O)(=O)c2ccccc2)c1O	0.3	52.7*	0.6	3.1	6.7	2.67*	Sypro dye melt=-26.4
c1ccc(-c2noc(C34CC5CC(CC(C5)C3)C4)n2)cc1	2.6	0.2	7.2	-5.7	-19.0	/
CC(C)c1ccccc1NC(=O)c1ccc2ncsc2c1	-1.1	-1.6	-5.8	5.0	-1.5	/
COc1ccccc1N(C)S(=O)(=O)c1ccc(C(=O)NCc2ccccc2CN2CCCC2)cc1	29.6	47.2*	3.0	-3.9	-10.4	-0.19
C=CCN(c1ccccc1OC)S(=O)(=O)c1cccc(C(=O)OCC(=O)c2c(N)n(C)c(=O)n(C)c2=O)c1	0.5	5.1	-7.0	4.0	-9.7	/
Cc1cccc(C)c1NC(=O)CSc1nnc(-c2ccco2)c(-c2ccco2)n1	105.0*	46.1*	-11.5	86.5*	7.8	0.29	Sypro dye melt=-27.4
CCc1ccc(Nc2n[n+](-c3ccccc3)c(-c3ccc(OCc4ccccc4)cc3)s2)cc1	4.0	-6.3	2.0	-7.5	-4.3	/
COc1ccc(-n2nc(C(=O)NCC(=O)NCCCN3CCOCC3)c3ccccc3c2=O)cc1	-0.4	6.4	1.8	-4.3	-4.5	/
CCOC(=O)/C(C#N)=C\c1ccc(O)c(OC)c1	-1.0	0.1	-4.8	-5.3	-2.3	/
COc1cc(CNC(=O)c2ccc3oc(C(C)C)nc3c2)cc(OC)c1	0.0	-5.9	-4.1	7.0	-1.0	/
COc1ccccc1Cn1c(=S)[nH]c2ccccc2c1=O	-2.5	98.8*	-5.3	6.8	-11.5	0.01
C=CCn1c(=O)/c(=C/c2ccsc2)s/c1=C(\C#N)C(=O)NCCN1CCOCC1	-2.9	13.2*	1.5	-14.4	-4.7	-0.15
O=S(=O)(Nc1ncccn1)c1ccc(NC(=S)NCc2cccnc2)cc1	1.3	16.8*	2.0	-1.6	10.0	-0.18
CCN(CC)c1ccc(/C=N/NC(=O)c2c(Cl)cnn2C)c(O)c1	-2.2	21.7*	2.3	8.7	-16.9	-0.15
